Screening results (PubChem BioAssay)
IDH1 R132H inh: qHTS for Inhibitors of mutant isocitrate dehydrogenase 1 (IDH1): qHTS. Isocitrate dehydrogenase [NADP] cytoplasmic (Homo sapiens), O75874. IDH1-R132H enzyme, NADPH consumption, diaphorase/resazurin fluorescence. Potency, µM (series often up to 76.6 µM), actives largely listed as inhibitors. hit rate 0.093% among 390,000; further: nearly all actives have a fitted effect of over 65% in size
Target sequence (O75874 whole entry R132H, stated change not applied): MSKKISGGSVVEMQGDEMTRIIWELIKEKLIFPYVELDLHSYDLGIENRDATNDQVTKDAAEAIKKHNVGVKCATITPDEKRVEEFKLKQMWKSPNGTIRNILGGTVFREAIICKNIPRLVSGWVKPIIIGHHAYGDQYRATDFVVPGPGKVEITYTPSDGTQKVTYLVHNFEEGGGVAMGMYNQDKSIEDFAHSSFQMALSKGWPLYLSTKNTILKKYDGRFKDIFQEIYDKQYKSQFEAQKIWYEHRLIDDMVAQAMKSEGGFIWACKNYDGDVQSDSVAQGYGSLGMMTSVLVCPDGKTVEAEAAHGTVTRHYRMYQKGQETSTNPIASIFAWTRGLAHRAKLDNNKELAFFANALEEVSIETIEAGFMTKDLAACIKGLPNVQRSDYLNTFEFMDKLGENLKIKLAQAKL
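IDH1-R132H (0.5 ug/mL dispensed) in pH 7.5 Tris buffer was preincubated 30 min with compound, then given a substrate mix of 0.016 mM NADPH and 2 mM alpha-KG for 80 min at room temperature; remaining NADPH was read by diaphorase/resazurin fluorescence.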
IL-2 act: qHTS of IL-2 Activators; IL-2 activation reporter assay, cell-based qHTS; stimulated with anti-CD3/CD4/CD28 beads; in transgenic mouse T cells; activation, % (series mostly up to about 46 µM); AID 652025, 2013; hit rate 0.065% among 360,000; in the data active means activation above about 50%; inconclusive means mostly about 30% to 49%
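Readout is EGFP and DsRed signal by fluorescent plate cytometry after 18 h at 37 degrees C. Transgenic mouse T cells (750/well) received compound for 60 min before bead stimulation (anti-CD3, anti-CD4, anti-CD28); memory T cells served as non-tolerant control.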
BRCA1 expr act: qHTS Assay to Identify Small Molecule Activators of BRCA1 Expression; hit rate 1.1% among 380,000; MCF7-BRCA1-FFLuc reporter, luminescence, 48 h; response scale: scaled: vehicle 0%, 10 µM genistein 100%; Potency, µM (highest dose often 46.1 µM), usual class: activators; further: nearly all actives have a fitted effect of over 80% in size
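Activators of BRCA1 expression were detected as increased firefly luciferase luminescence in engineered MCF7 cells after 48 h compound incubation. Signals were scaled to genistein 10 microM as full activation.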
gsp ag: qHTS for Agonist of gsp, the Etiologic Mutation Responsible for Fibrous Dysplasia/McCune-Albright Syndrome: qHTS. gsp mutant cells, cAMP HTRF, 30 min. Potency, µM (highest dose often 76.9 µM), actives largely listed as activators. hit rate 0.13% among 340,000. AID 624287, 2012; active means well fitted activation curve with a large enough effect; inconclusive means small, poorly fitted or top-dose-only effect, or another doubt; inactive means no such curve, though single readings can be large or run the other way; cell line not stated here;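 further: phosphodiesterase inhibitor Ro 20-1724 added with compounds to block cAMP breakdown; nearly all actives have a fitted effect of over 60% in size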
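Cells stably selected in G418 were plated at 2000/well, grown 16-24 hr, then given compounds in DMSO with the PDE inhibitor […] (300 uM solution added) for 30 min at 37C; cAMP was read by HTRF.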
gsp antag: qHTS for Antagonists of gsp, the Etiologic Mutation Responsible for Fibrous Dysplasia/McCune-Albright Syndrome: qHTS; gsp-mutant cells, cAMP HTRF, 30 min; Potency, µM (highest dose often 76.9 µM), usual class: inhibitors; hit rate 0.4% among 340,000; AID 624288, 2012; calls by dose curve; cell line not stated here;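 further: intracellular cAMP measured with PDE inhibitor Ro 20-1724 present during compound exposure; nearly all actives have a fitted effect of over 65% in size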
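HTRF cAMP read-out (cAMP-d2 plus anti-cAMP antibody-K in lysis buffer, 30 min RT). Before lysis, cells are exposed to compounds with […] for 30 min at 37C in DPBS containing Ca/Mg, BSA and Tween 20.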
IDH1 autofl: qHTS for Inhibitors of mutant isocitrate dehydrogenase 1 (IDH1): Cherrypicks Autofluorescence Interference; shares compounds with IDH1 R132H inh; Resorufin detection reagent fluorescence interference, cell-free; inhibition of signal, % at 51.2 µM; 750 tested, under 10 active; AID 623980, 2012
IDH1 WT: qHTS for Inhibitors of mutant isocitrate dehydrogenase 1 (IDH1): Cherrypicks in WT IDH1; shares compounds with IDH1 R132H inh; Potency, µM (doses to about 115 µM), usual class: inhibitors; WT IDH1 enzyme, NADPH diaphorase/resazurin fluorescence; hit rate 9% among 750; further: nearly all actives have a fitted effect of over 55% in size
Target sequence (O75874 whole entry, looked up): as the sequence (O75874 whole entry R132H, stated change not applied) above, with H132R counted along it
IDH1 R132H conf: qHTS for Inhibitors of mutant isocitrate dehydrogenase 1 (IDH1): Confirmation of Cherrypicks; Potency, µM (highest dose often 76.6 µM), most hits filed as inhibitors; shares compounds with IDH1 R132H inh; hit rate 83% among 750; IDH1 R132H enzyme, NADPH diaphorase/resazurin fluorescence; further: nearly all actives have a fitted effect of over 50% in size
Hits are given with their value; 0 = inactive; ? = inconclusive; - = not tested or not shown; ! = a repeat was not active; [ ] = dose if it differs, or a comment. Only some compounds are listed: those with a hit (about 1.5% of all), similar ones and a draw of the others. Unless noted, the call rests on the fitted dose curve; in most records, active means well fitted curve in the direction sought with a large enough effect; inconclusive means small, poorly fitted or top-dose-only effect, or another doubt; inactive means no such curve, though single readings can be large; an effect the other way counts as inactive or inconclusive.

SMILES	IDH1 R132H inh	IL-2 act	BRCA1 expr act	gsp ag	gsp antag	IDH1 autofl	IDH1 WT	IDH1 R132H conf
COc1ccc(NC(=O)NCCC2=CCCCC2)cc1	0	0	?	0	0	-	-	-
COc1ccc(N(C(=O)c2snc(C(N)=O)c2N)C(C(=O)NC2CCCC2)c2ccc(F)cc2)c(OC)c1 (configuration not stated)	?	0	0	0	0	0	0	?
C=CCSC1=N/C(=C\c2cc(OCC)c(OC(C)=O)c([N+](=O)[O-])c2)C(=O)S1	?	0	0	0	0	0	?	25µM
COc1ccc(-c2c3c(nc4sc5c(=O)[nH]c(C)nc5c24)CCC3)cc1	21µM	0	0	0	0	0	0	7.1µM
Nc1ccc(C=Cc2ccc(N)cc2)cc1	-	0	0	-	-	-	-	-
CCOC(=O)c1c(NC(=O)/C=C/C(=O)O)sc(C)c1-c1ccc(C)c(C)c1	23µM	0	0	0	0	0	?	45µM
COc1ccccc1CCNC(=O)C(=O)NCC(c1ccco1)S(=O)(=O)c1ccc(C)cc1 (configuration not stated)	0	-	-	-	-	-	-	-
Cc1ccc(C)c(N(C(=O)c2ccco2)C(C(=O)NC2CCCC2)c2ccco2)c1 (configuration not stated)	46µM	0	0	0[15.4 µM]	0	0	0	20µM
CC(C)=CCc1c(O)cc(O)c2c(=O)c3c(CC=C(C)C)c(O)ccc3oc12	45µM	0	0	-	0	0	0	40µM
O=C(O)C1CCN(S(=O)(=O)c2ccc(N3CCCC3C(=O)O)c([N+](=O)[O-])c2)CC1 (configuration not stated)	0	0	0	0	0	-	-	-
CCc1nc2ccc(C(=O)NCCOc3ccc(OC)cc3)cn2c1N(C)Cc1cccs1	-	0	0	-	-	-	-	-
Cc1cc(C)cc(N(CC(=O)Nc2ccc(C(F)(F)F)cc2)S(=O)(=O)c2c(C)[nH]c(=O)[nH]c2=O)c1	10µM!	0	0	0	0	0	45µM	32µM
CCc1ccc(NC(=O)CN2C(=O)C3CCCN3c3ccc(S(=O)(=O)N(CC)CC)cc32)cc1 (configuration not stated)	45µM	-	-	-	-	0	0	28µM
O=C(N/N=C/c1ccc2c(c1)OCO2)c1ccccn1	0	0	0	0	0	-	-	-
COCC1CCCN(C(=O)c2cc(COc3ccc(C(C)=O)cc3)on2)C1 (configuration not stated)	0	0	?	0	0	-	-	-
Cc1cc(C)c(O)c(-c2n[nH]c3c2C(c2cccc(O)c2)N(Cc2ccco2)C3=O)c1 (configuration not stated)	16µM	0	0	0	0	0	50µM	22µM
COCc1ccc(-c2c(-c3ccc(OC)cc3)oc(=O)c3cc(OC)c(OC)cc23)cc1	32µM	0	0	0	0	0	0	10µM
C=CCSC1=N/C(=C\c2ccc3c(c2)OCO3)C(=O)S1	0	0	0	0	0	-	-	-
COc1ccc(-c2c3c(=O)n(C)c(=O)n(C)c3c3n2-c2ccccc2NC3c2ccc(O)cc2O)cc1 (configuration not stated)	35µM	-	-	-	-	0	0	8.9µM
CCc1ccc(CNC(=O)CN2C(=O)c3cccnc3Oc3ccc(Cl)cc32)cc1	?	-	-	-	-	0	0	0
COc1ccc(-c2c(-c3ccsc3)oc(=O)c3cc(OC)c(OC)cc23)cc1	11µM	0	0	0	0	0	0	8.9µM
O=C(Cn1cc(SCc2ccc(F)cc2)c2ccccc21)N1CCCCCC1	0	-	-	-	-	-	-	-
c1ccc(-c2cc3nc(NCc4cccs4)ccn3n2)cc1	-	0	0	-	-	-	-	-
COc1ccc2c(/C=C/c3cc[n+](C)cc3)c[nH]c2c1	0	0	0	0[15.4 µM]	?	-	-	-
COc1ccc(C)cc1N(C(=O)c1snc(C(N)=O)c1N)C(C(=O)NC1CCCC1)c1ccc(F)cc1 (configuration not stated)	?	0	0	0[15.4 µM]	0	0	0	16µM
CCCCCOc1ccc(/C=C/c2c([N+](=O)[O-])c(=O)n(C)c(=O)n2C)cc1	0	0	0	0[15.4 µM]	0	-	-	-
O=C(CCN1C(=O)/C(=C/c2ccc(F)cc2)SC1=S)NNC(=O)c1ccncc1	0	0	0	0	?	-	-	-
C=CCSC1=C(C#N)C(c2ccccc2OCC)C(C#N)C(=O)N1 (configuration not stated)	?	0	0	0	0	0	0	45µM
